# Results as given in ChEMBL document CHEMBL4513216, “Probing the Open Global Health Chemical Diversity Library for Multistage-Active Starting Points for Next-Generation Antimalarials” (ACS Infect Dis, 2020).
# The campaign covered roughly 68,000 compounds. About 2,700 (4%) showed an effect of 50% or more. This is one part of a sample in which strong results are shown more often than they occur.
# Test system: Plasmodium berghei
# Assay: Screen against P. berghei liver stage (PbLuc), transformed with Luciferase, at 2uM
# Type: functional, HepG2
# Settings: tested at 2 uM
row,SMILES,INHIBITION
1,N[C@H]1CN(C(=O)c2ccc(Cl)cc2O)C[C@@H]1C1CC1,-6.83%
2,O=C(c1ncccn1)N1CCC2(CC1)COC(COc1ccccn1)C2 (centres undefined),17.35%
3,CS(=O)(=O)NCC1CCCN(c2ccc(C#N)cn2)C1 (centres undefined),-0.3%
4,NC(=O)N1CC[C@@H]2O[C@@H](COCC(=O)N3CCCC3)CC[C@@H]21,35.98%
5,COc1cccc(S(=O)(=O)NC(=O)COc2c(C)cccc2C)c1,60.31%
6,CCCSc1ccccc1NC(=O)N1CCN(C(=O)c2ccc[nH]2)CC1,65.76%
7,c1cnc(N2CCC3(CCN(CC4CCOC4)CC3)CC2)nc1 (centres undefined),42.27%
8,CC(=O)NCCNC(=O)Nc1ccc(Br)cc1C(C)C,-34.04%
9,CC1CS(=O)(=O)CCN1CCCc1ccc(Cl)cc1 (centres undefined),-15.12%
10,Cc1ccccc1C(C)NC(=O)c1ccc(=O)n(C)c1 (centres undefined),64.9%
11,CN(C)S(=O)(=O)N1CCOC(c2cccc(-c3cncnc3)n2)C1 (centres undefined),-12.93%
12,COCCN1CCC(C(=O)N(C)CCOc2ccc(C)cc2Cl)C1 (centres undefined),-23.16%
13,CN(C)C(=O)CN1CC[C@H]2[C@H]1CCN2c1ncccn1,22.18%
14,CC(C)(C)n1ncc2c1NC(=O)CC2c1cccc(O)c1 (centres undefined),31.54%
15,Cc1nc(CSCCC(=O)Nc2cccc(N3CCNC3=O)c2)cs1,54.82%
16,O=C(O)C1(Cc2ccc(F)cc2F)CCCN(Cc2ccncc2)C1 (centres undefined),43.57%
17,CC(C)c1nccn1CCC(=O)N1CCCC1c1cccn1C (centres undefined),22%
18,Cc1cc(C)n(CC2CCCN2C(=O)Cc2c(C)noc2C)n1 (centres undefined),51.19%
19,Cc1c(C(=O)NCC(C)(C)S(C)(=O)=O)cccc1-c1ccccn1,-62.92%
20,COc1c(C2CCCN2C(=O)c2csc(C3CC3)n2)c(C)nn1C (centres undefined),15.13%
21,CN(C)CC1CN(c2ccc(C#N)cn2)CCO1 (centres undefined),54.85%
22,CCOC(C)C(=O)NCCNS(C)(=O)=O (centres undefined),8.41%
23,Cn1cc(C(=O)NCCc2ccc(OC3CCCC3)cc2)ccc1=O,-25.78%
24,CCn1ccnc1CN1CCN(C(C)C)CC1C (centres undefined),-49.57%
25,Cc1noc(C(C)N2CCN(c3ncnc4sccc34)CC2)n1 (centres undefined),52.89%
26,O=C(NC1CCCCNC1=O)c1cc2ccccc2[nH]c1=O (centres undefined),-0.79%
27,Cc1nc(COc2ccc(N(C)S(C)(=O)=O)cc2)sc1C,-26.08%
28,O[C@@H]1CN(Cc2cnccn2)C[C@H]1Oc1ccccc1,26.14%
29,COCc1cn(CC2CCN(Cc3cc(C)[nH]n3)CC2)nn1,26.3%
